We go through twelve compounds from PubChem BioAssay (Tox21).

Records with an inconclusive call do not appear. Values without a mark were called inactive. The source made the active and inactive calls. Calls follow the shape of the dose curve; as a rule, active = well fitted activation curve with a large enough effect; inconclusive = small, poorly fitted or top-dose-only effect; inactive = flat fitted curve, though single readings scatter.
% is scaled to controls: 0 for no effect and ±100 for the full control effect.

The assay can be described thus: qHTS assay to identify small molecule phospholipidosis (PLD) inducers (AID 1259344). Particulars: HepG2 phospholipidosis, LipidTOX Red imaging, 24 h; series mostly up to 38.3 µM; PLD induction: at the top concentration. The procedure, abridged:
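Read-out is LipidTOX Red fluorescence (ex 595/em 615) imaged in HepG2 cells after 24 h compound exposure at 37 C, with Hoechst nuclear counterstain (ex 352/em 461) allowing per-cell normalisation.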
As for `CCCCCCCCCCCCOS(=O)(=O)O`, the “PLD induction” value was -0.261%. Same read-out and setting: for `CNCC(=O)N[C@@H](CCCN=C(N)N)C(=O)N[C@H](C(=O)N[C@@H](Cc1ccc(O)cc1)C(=O)N[C@H](C(=O)N[C@@H](Cc1cnc[nH]1)C(=O)N1CCC[C@H]1C(=O)N[C@@H](C)C(=O)O)C(C)C)C(C)C` the value was 0.0608%. As to `CCCCCCCCCC(=O)NO`, the Potency result is “inactive”. In the case of `COc1ccc(/C=N/NC(=O)c2ccncc2)c(C(=O)O)c1OC`, the “PLD induction” value is -0.55%.

In the case of `NC(=O)c1cc[n+](CC2=C(C(=O)O)N3C(=O)[C@@H](NC(=O)C(c4ccccc4)S(=O)(=O)[O-])[C@H]3SC2)cc1` (some centres not stated), the “PLD induction” value is -0.639% [at 15.5 µM]. In the case of `C[S+](CC[C@H](N)C(=O)O)C[C@H]1O[C@@H](n2cnc3c(N)ncnc32)[C@H](O)[C@@H]1O` (some centres not stated), the Potency entry was “inactive”.

Consider `CC(=O)OCC(=O)[C@@]1(O)CC[C@H]2[C@@H]3CCC4=CC(=O)CC[C@]4(C)C3=CC[C@@]21C`, for which the “PLD induction” value is -0.152%. `CCCCCCCC[N+](C)(C)CCCCCCCC`: the Potency entry is “inactive”.

As to `CNC(=O)OCc1cccc(COC(=O)NC)n1`, the “PLD induction” value is -0.816%. For `CC[C@H]1OC(=O)C[C@@H](O)[C@H](C)[C@@H](O[C@@H]2O[C@H](C)[C@@H](O)[C@H](N(C)C)[C@H]2O)[C@@H](CCN2C[C@H](C)C[C@H](C)C2)C[C@@H](C)C(=O)/C=C/C(C)=C/[C@@H]1CO[C@@H]1O[C@H](C)[C@@H](O)[C@@H](OC)[C@H]1OC`, the “PLD induction” value is 0.424%. Turning to `O=C(O)COc1ccc(C(=O)c2cccs2)c(Cl)c1Cl`, the Potency entry is “inactive”.

As to `O=C1c2c(O)cccc2[C@H]([C@@H]2O[C@H](CO)[C@@H](O)[C@H](O)[C@H]2O)c2cc(CO)cc(O)c21`, the Potency entry was “inactive”.
